Compound activity deposited in PubChem by Center for Chemical Genomics, University of Michigan.
CDC25B-CDK2 inh = human CDC25B-CDK2/CyclinA binding inhibition; P30305+P24941; HTRF CDC25B-CDK2/CyclinA binding, anti-His/anti-Flag; active compounds read high; z-score (no concentration beside the values); hit rate 0.72% among 94,000; AID 1259370; in the data active means z-score above about 3.2
HIV TAR-Tat = HIV-1 TAR-Tat binding disruption | HIV-1 TAR RNA, Tat peptide displacement FRET; active compounds read high | z-score (concentration not given with the values) | hit rate 0.6% among 100,000; active means z-score of 3 or more in at least 2 runs
* marks the source's active call; other numbers are inactive results; . = no result shown. Sampled rows, rich in hits. Any-hit rate of the full collection: about 0.9%.

SMILES	CDC25B-CDK2 inh	HIV TAR-Tat
Brc1ccc(C2Nc3cccc4cccc(c34)N2)cc1	-0.51	-0.41
COc1cc(OC)c(NC(=O)Nc2sc3nc4n(c(=O)c3c2C)CCC(C)CC4)cc1Cl (stereo not given)	11.3*	0.31
O=C1C=C(NCc2ccco2)CC(c2ccccc2)C1 (stereo not given)	-1.2	0.24
Cc1cc(C)n(-c2cc(Nc3ccc(F)cc3)ncn2)n1	.	-0.72
Nc1ncc(S(=O)(=O)O)s1	-0.5	.
O=C(CN1C(=O)CCCc2ccccc21)NC1CCCc2ccccc21 (stereo not given)	.	1.57
O=c1cc2nc(-c3ccco3)nc(SCc3cc(=O)n4nc(C5CCCCC5)sc4n3)n2[nH]1	.	3.34*
COc1ccc(C2C3=C(Nc4nc(N)[nH]c(=O)c42)c2ccccc2C3=O)cc1 (stereo not given)	13.8*	3.7*
Cc1csc(NC(=O)c2ccc(NC3=NC4CS(=O)(=O)CC4S3)cc2)n1 (stereo not given)	.	2.29
Fc1ccc(-c2cn3c(n2)Cc2ccccc2C3)cc1	18*	.
COc1cc(OC)c(NC(=O)C(C)Sc2nnc(-c3ccoc3C)o2)cc1Cl (stereo not given)	-0.34	1.72
O=c1[nH]nc2c3cc(F)ccc3n(Cc3ccccc3)cc1-2	-1.09	3.16*
CNc1nc2cccnc2s1	8.24*	.
O=C(NCC1COCCO1)c1cc(-c2cccnc2)nc2ccccc12 (stereo not given)	.	0.58
Nc1ccc2nc(CCC(=O)O)[nH]c2c1	18.6*	1.14
C/C(CC(C)(C)Nc1ccccc1)=N\O	14.1*	.
CN(c1ccc(Cl)cc1)S(=O)(=O)c1ccsc1-c1nc(-c2cccs2)no1	.	0.45
O=C1CCCC2=C1C(c1cccs1)N(C(=O)NC1CCCC1)c1ccccc1N2 (stereo not given)	.	2.02
O=C(CSc1ccsc1[N+](=O)[O-])Nc1cc(F)ccc1F	-4.75	4.19
CCc1ccc(-c2cc(C)no2)cc1S(=O)(=O)N(C)Cc1ccco1	.	0.28
COc1ccc(-c2cc3c4c(C)n(Cc5ccccc5)c(C)c4c(C)nn3c2)cc1	-1.81	-0.42
CCC(C(=O)N1CCOCC1)n1cnc2onc(C)c2c1=O (stereo not given)	.	1.02
Cc1c(C(=O)O)sc2ncnc(NC3CCCC3)c12	.	0.65
CCOC(=O)C1CCCN(c2cc(NCCO)c3c4c(onc24)-c2ccccc2C3=O)C1 (stereo not given)	0.97	8.83*
Cc1c(Cl)cccc1NC(=S)NNC(=O)CC1NCCN(Cc2ccccc2)C1=O (stereo not given)	0.95	.
SMILES	CDC25B-CDK2 inh	HIV TAR-Tat
CCn1cnc2cc(NCc3nc4ccccc4n3Cc3ccccc3)ccc21	12.9*	1.87
O=C1C[C@@H](c2ccccc2)Oc2cc(O)cc(O)c21	.	1.88
COc1cc2[nH]c3c(=O)n(CCN4CCCCC4C)cnc3c2cc1OC (stereo not given)	-1.13	6.38*
CC(=O)Oc1cc(OC(C)=O)c2c(c1)O[C@H](c1ccc(OC(C)=O)c(OC(C)=O)c1)[C@@H](OC(C)=O)C2	.	0.8
Cc1cc2c(N)cccc2nn1	17.2*	.
CCCCCSc1nc2n(n1)C(c1cccs1)C(C(=O)OCC)=C(C)N2 (stereo not given)	-1.12	0.79
Fc1ccc(NCc2ccncc2)cc1	15.4*	1.05
CCCCN(C)C(=O)C1CCCN(S(=O)(=O)c2c(C)noc2/C=C/c2cccs2)C1 (stereo not given)	-0.97	-0.07
CCCCCCCOC(=O)C1=C(C)Nc2nnnn2C1c1ccc(OC)cc1 (stereo not given)	0.72	1.44
CN1CCN(c2cc(N3CCCCC3)c3c4c(onc24)-c2ccccc2C3=O)CC1	5.56*	-5.95
COc1ccc(C)cc1Nc1nc2ccc(C)cc2n2nnnc12	.	-0.26
COc1ccc2nc(NC(=O)C3CCC(CNc4c(N5CCCC5)c(=O)c4=O)CC3)sc2c1 (stereo not given)	-2.37	.
CC(C)C(=O)N(c1ccc2oc(=O)sc2c1)S(=O)(=O)c1cccs1	-2.75	0.34
O=c1c(NC2CCCCC2)c(-c2ccccc2)c1=O	.	1.14
Nc1ccc2nn(-c3cccc(Cl)c3)nc2c1	-0.74	3.99*
CC(C)c1nnc(NC(=O)C(=O)c2c[nH]c3ccccc23)s1	-1.28	2.02
CCCCc1nn2c(=O)cc(CSc3n[nH]c(-c4ccc(OC)cc4)n3)nc2s1	.	-0.62
Cc1ccc(C)c(NC(=O)CSC2=Nc3ccccc3C3=NC(C)C(=O)N23)c1 (stereo not given)	.	0.15
COc1cc(-c2coc3cc(OC)c(OC)c(OC)c3c2=O)cc(OC)c1OC	.	3.17
N/C(CS(=O)(=O)c1cccs1)=N\OS(=O)(=O)c1ccccc1C(F)(F)F	-2.14	.
CCn1nc(-c2ccccn2)nc2c(=O)n(C)c(=O)nc1-2	-2.32	-2.04
Cc1ccccc1NC(=O)Nc1sc2nc3n(c(=O)c2c1C)CCC(C)CC3 (stereo not given)	11.5*	0.07
O=C(Oc1cc(OC(=O)c2ccccc2)c2c(c1)O[C@H](c1ccc(OC(=O)c3ccccc3)c(OC(=O)c3ccccc3)c1)[C@@H](OC(=O)c1ccccc1)C2)c1ccccc1	.	-0.12
O=C1c2ccccc2-c2onc3c(N4CCCCC4)cc(NCCN4CCOCC4)c1c23	1.91	6.42*
CC1=C(c2cccc(Br)c2)S(=O)(=O)N=C1N1CCN(C2CCCCC2)CC1	-0.28	1.04
